# Assay results taken from PubChem BioAssay (Tox21).
# Values without a mark were called inactive. Inconclusive results are not listed. Where a call stands in place of a potency, no number is given. The source made the active and inactive calls. Calls follow the shape of the dose curve; as a rule, active = well fitted curve in the direction sought with a large enough effect in the repeat runs; inconclusive = weak or mixed curves; inactive = no such curve, though single readings can be large; an effect the other way counts as inactive or inconclusive.
# Legend:
# [1] = A CellTox Green Cytotoxicity Assay to monitor cytotoxicity in HEK293 cells - 40 hour (AID 1224871); also: nearly all actives have a fitted effect of over 45% in size
# Method in brief: (§1)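 HEK293 cells, 600/well, were preincubated 5 hours and then exposed to compounds at 37 C for up to 40 hours. A cell-impermeant cyanine dye staining dead-cell DNA was read by fluorescence at 0, 8, 16, 24, 32 and 40 h time points.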
# [2] = qHTS RealTime-Glo MT Cell Viability Assay in HepG2 cells - 8 hour (AID 1224873); also: nearly all actives have a fitted effect of over 55% in size
# Method in brief: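 HepG2 cells mixed with RealTime-Glo MT reagents (NanoLuc plus cell-permeant prosubstrate) were seeded at 600 cells/well, incubated 5 h at 37 C/5% CO2, then pinned with compounds in DMSO; nonlytic luminescence tracked viability during 40 h treatment.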
# [3] = qHTS RealTime-Glo MT Cell Viability Assay in HEK293 cells - 40 hour (AID 1224874); settings: RealTime-Glo luminescence; max response: stronger effect = lower value; also: nearly all actives have a fitted effect of over 50% in size; also: potency is read from the fitted curve at half-maximal effect
# Method in brief: (§2)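 600 cells/well were plated with the nonlytic NanoLuc/prosubstrate reagent, pre-incubated 5 h, then given 23 nL of compound in DMSO. Incubation at 37 C for 40 h, with luminescence from viable-cell-reduced substrate read repeatedly from 0 h.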
# [4] = qHTS RealTime-Glo MT Cell Viability Assay in HepG2 cells - 32 hour (AID 1224877); also: nearly all actives have a fitted effect of over 55% in size
# Method in brief: (§3)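 Compound treatment began 5 h after plating HepG2 cells (600/well) with NanoLuc luciferase and prosubstrate. Plates stayed at 37 C for 40 h; luminescence was captured at six time points, 0 h through 40 h.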
# [5] = A CellTox Green Cytotoxicity Assay to monitor cytotoxicity in HepG2 cells - 24 hour (AID 1224878); also: nearly all actives have a fitted effect of over 45% in size; also: potency is read from the fitted curve at half-maximal effect
# Method in brief: (§4)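 HepG2 cells, 600/well, preincubated 5 h with CellTox Green dye, then exposed to Tox21 compounds in DMSO at 37 C for up to 40 h. Dead-cell DNA fluorescence read at the indicated time point.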
# [6] = A CellTox Green Cytotoxicity Assay to monitor cytotoxicity in HepG2 cells - 40 hour (AID 1224879); also: nearly all actives have a fitted effect of over 40% in size; also: potency is read from the fitted curve at half-maximal effect
# Method in brief: as §4
# [7] = qHTS RealTime-Glo MT Cell Viability Assay in HEK293 cells - 0 hour (AID 1224880); also: top concentration of the series differs between compounds; nearly all actives have a fitted effect of over 45% in size
# Method in brief: as §2
# [8] = A CellTox Green Cytotoxicity Assay to monitor cytotoxicity in HEK293 cells - 32 hour (AID 1224881); also: nearly all actives have a fitted effect of over 40% in size
# Method in brief: as §1
# [9] = A CellTox Green Cytotoxicity Assay to monitor cytotoxicity in HepG2 cells - 0 hour (AID 1224882); also: nearly all actives have a fitted effect of over 35% in size
# Method in brief: as §4
# [10] = A CellTox Green Cytotoxicity Assay to monitor cytotoxicity in HepG2 cells - 32 hour (AID 1224883); also: nearly all actives have a fitted effect of over 50% in size; also: potency is read from the fitted curve at half-maximal effect
# Method in brief: as §4
# [11] = A CellTox Green Cytotoxicity Assay to monitor cytotoxicity in HEK293 cells - 8 hour (AID 1224884); also: nearly all actives have a fitted effect of over 35% in size
# Method in brief: as §1
# [12] = A CellTox Green Cytotoxicity Assay to monitor cytotoxicity in HEK293 cells - 16 hour (AID 1224888); also: nearly all actives have a fitted effect of over 35% in size
# Method in brief: as §1
# [13] = qHTS RealTime-Glo MT Cell Viability Assay in HepG2 cells - 0 hour (AID 1224889); also: nearly all actives have a fitted effect of over 50% in size
# Method in brief: as §3
# [14] = A CellTox Green Cytotoxicity Assay to monitor cytotoxicity in HepG2 cells - 8 hour (AID 1224890); also: nearly all actives have a fitted effect of over 45% in size
# Method in brief: as §4
# [15] = A CellTox Green Cytotoxicity Assay to monitor cytotoxicity in HEK293 cells - 24 hour (AID 1224875)
# Method in brief: as §1
# [16] = A CellTox Green Cytotoxicity Assay to monitor cytotoxicity in HepG2 cells - 16 hour (AID 1224876); also: nearly all actives have a fitted effect of over 45% in size; also: potency is read from the fitted curve at half-maximal effect
# Method in brief: as §4
# [17] = qHTS RealTime-Glo MT Cell Viability Assay in HepG2 cells - 16 hour (AID 1224885); also: nearly all actives have a fitted effect of over 50% in size
# Method in brief: as §3
# [18] = qHTS RealTime-Glo MT Cell Viability Assay in HEK293 cells - 8 hour (AID 1224887); also: nearly all actives have a fitted effect of over 50% in size; also: potency is read from the fitted curve at half-maximal effect
# Method in brief: as §2
# [19] = qHTS RealTime-Glo MT Cell Viability Assay in HEK293 cells - 24 hour (AID 1224886); also: nearly all actives have a fitted effect of over 50% in size; also: potency is read from the fitted curve at half-maximal effect
# Method in brief: (§5)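 Quantitative high-throughput screen of the Tox21 10K library in HEK293: cells and RealTime-Glo reagents plated together, compound added at 5 h, luminescence monitored through 40 h at 37 C.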
# [20] = qHTS RealTime-Glo MT Cell Viability Assay in HEK293 cells - 16 hour (AID 1224872)
# Method in brief: as §5
structure (smiles),measurement,setting,value
O=C(CCCN1CCC(n2c(=O)[nH]c3ccccc32)CC1)c1ccc(F)cc1,Potency,[1],inactive
same,Potency,[2],inactive
same,max response,[3],-27.9%
same,Potency,[4],inactive
same,Potency,[5],inactive
same,Potency,[6],inactive
same,outcome,[7],inactive
same,Potency,[8],inactive
same,outcome,[9],inactive
same,Potency,[10],inactive
same,Potency,[11],inactive
same,Potency,[12],inactive
same,Potency,[13],inactive
same,Potency,[14],inactive
CC1COC2(c3ccccc3Cl)c3cc(Cl)ccc3NC(=O)CN12 (stereo unspecified),Potency,[1],inactive
same,Potency,[2],inactive
same,Potency,[15],inactive
same,Potency,[16],inactive
same,Potency,[4],inactive
same,Potency,[5],inactive
same,outcome,[7],inactive
same,Potency,[8],inactive
same,outcome,[9],inactive
same,Potency,[11],inactive
same,Potency,[17],inactive
same,Potency,[18],inactive
same,Potency,[12],inactive
same,Potency,[13],inactive
same,Potency,[14],inactive
CCCCc1ccc(O)cc1,Potency,[2],inactive
same,Potency,[3],15.5 µM (active)
same,Potency,[15],inactive
same,Potency,[16],21.8 µM (active)
same,Potency,[4],inactive
same,Potency,[5],21.8 µM (active)
same,Potency,[6],21.8 µM (active)
same,outcome,[7],inactive
same,Potency,[8],inactive
same,outcome,[9],inactive
same,Potency,[10],21.8 µM (active)
same,Potency,[11],inactive
same,Potency,[17],inactive
same,Potency,[19],19.5 µM (active)
same,Potency,[12],inactive
same,Potency,[13],inactive
same,Potency,[14],inactive
C=CCC1=C(C)[C@@H](OC(=O)[C@@H]2[C@@H](C=C(C)C)C2(C)C)CC1=O,Potency,[20],11 µM (active)
same,Potency,[2],inactive
same,Potency,[3],21.9 µM (active)
same,Potency,[16],inactive
same,Potency,[4],inactive
same,Potency,[5],49 µM (active)
same,Potency,[6],49 µM (active)
same,outcome,[7],inactive
same,outcome,[9],inactive
same,Potency,[10],49 µM (active)
same,Potency,[11],inactive
same,Potency,[19],12.3 µM (active)
same,Potency,[18],6.92 µM (active)
same,Potency,[12],inactive
same,Potency,[13],inactive
same,Potency,[14],inactive
COC(=O)c1ccccc1S(=O)(=O)NC(=O)N(C)c1nc(C)nc(OC)n1,Potency,[1],inactive
same,Potency,[2],inactive
same,max response,[3],10.1%
same,Potency,[16],inactive
same,Potency,[4],inactive
same,Potency,[5],inactive
same,Potency,[6],inactive
same,outcome,[7],inactive
same,Potency,[8],inactive
same,outcome,[9],inactive
same,Potency,[10],inactive
same,Potency,[11],inactive
same,Potency,[19],inactive
same,Potency,[18],inactive
same,Potency,[12],inactive
same,Potency,[13],inactive
same,Potency,[14],inactive
CSc1nc(N=[N+]=[N-])nc(NC(C)C)n1,Potency,[1],inactive
same,Potency,[2],inactive
same,Potency,[15],inactive
same,Potency,[16],inactive
same,Potency,[4],inactive
same,Potency,[5],inactive
same,Potency,[6],inactive
same,outcome,[7],inactive
same,Potency,[8],inactive
same,outcome,[9],inactive
same,Potency,[10],inactive
same,Potency,[11],inactive
same,Potency,[17],inactive
same,Potency,[12],inactive
same,Potency,[13],inactive
same,Potency,[14],inactive
Nc1cc(Cl)ccc1O,Potency,[1],inactive
same,Potency,[2],inactive
same,max response,[3],-11.2%
same,Potency,[16],inactive
same,Potency,[4],inactive
same,Potency,[5],inactive
same,Potency,[6],inactive
same,outcome,[7],inactive
same,Potency,[8],inactive
same,outcome,[9],inactive
same,Potency,[10],inactive
same,Potency,[11],inactive
same,Potency,[17],inactive
same,Potency,[19],inactive
same,Potency,[12],inactive
same,Potency,[13],inactive
same,Potency,[14],inactive
N#CC(Cl)(Cl)Cl,Potency,[1],inactive
same,Potency,[2],inactive
same,max response,[3],3.49%
same,Potency,[16],inactive
same,Potency,[4],inactive
same,Potency,[5],inactive
same,Potency,[6],inactive
same,outcome,[7],inactive
same,outcome,[9],inactive
same,Potency,[10],inactive
same,Potency,[11],inactive
same,Potency,[17],inactive
same,Potency,[19],inactive
same,Potency,[18],inactive
same,Potency,[12],inactive
same,Potency,[13],inactive
same,Potency,[14],inactive
COC(=O)c1c(C(F)F)nc(C(F)(F)F)c(C2=NCCS2)c1CC(C)C,Potency,[1],inactive
same,Potency,[2],inactive
same,max response,[3],-16.3%
same,Potency,[16],inactive
same,Potency,[4],inactive
same,Potency,[5],inactive
same,Potency,[6],inactive
same,outcome,[7],inactive
same,outcome,[9],inactive
same,Potency,[10],inactive
same,Potency,[11],inactive
same,Potency,[19],inactive
same,Potency,[18],inactive
same,Potency,[12],inactive
same,Potency,[13],inactive
same,Potency,[14],inactive
CC1CCCCC1NC(=O)Nc1ccccc1 (stereo unspecified),Potency,[1],inactive
same,Potency,[2],inactive
same,Potency,[15],inactive
same,Potency,[16],inactive
same,Potency,[4],inactive
same,Potency,[5],inactive
same,Potency,[6],inactive
same,outcome,[7],inactive
same,Potency,[8],inactive
same,outcome,[9],inactive
same,Potency,[10],inactive
same,Potency,[11],inactive
same,Potency,[17],inactive
same,Potency,[19],inactive
same,Potency,[12],inactive
same,Potency,[13],inactive
same,Potency,[14],inactive
[As]#[In],Potency,[1],inactive
same,Potency,[2],inactive
same,Potency,[15],inactive
same,Potency,[16],inactive
same,Potency,[4],inactive
same,outcome,[7],inactive
same,Potency,[8],inactive
same,outcome,[9],inactive
same,Potency,[11],inactive
same,Potency,[17],inactive
same,Potency,[18],inactive
same,Potency,[12],inactive
same,Potency,[13],inactive
same,Potency,[14],inactive
